Data taken from PubChem BioAssay (Tox21).
“And” between values parts separate entries of the source, which are not always exact repeats. Equal entries are not always repeated. Records with an inconclusive call do not appear. The source made the active and inactive calls. Unless noted, calls follow the shape of the dose curve; as a rule, active = well fitted curve in the direction sought with a large enough effect in the repeat runs; inconclusive = weak or mixed curves; inactive = no such curve, though single readings can be large; an effect the other way counts as inactive or inconclusive.

Experiments:
[1] = qHTS assay to identify small molecule agonists of the hypoxia (HIF-1) signaling pathway - cell viability counter screen (AID 1224844; calls by dose curve; also: nearly all actives have a fitted effect of over 50% in size; also: potency is read from the fitted curve at half-maximal effect)
Method in brief: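 Same wells as the HIF-1 reporter screen; ME-180 cells carrying HRE-bla, 17 hr treatment at 37C; CellTiter-Glo luminescence read after 30 min at room temperature.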

[2] = qHTS assay to identify small molecule antagonists of the estrogen related receptor (ERR) signaling pathway from Tox21 library (AID 1224848); also: nearly all actives have a fitted effect of over 50% in size; also: potency is read from the fitted curve at half-maximal effect
Method in brief: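 Luciferase luminescence (ONE-Glo, 30 min room temperature) was the read-out. Cells of the NTP-supplied ERR line, 2,000 per well, were given 6 h at 37 C before compound addition in DMSO and 18 h exposure at 37 C.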

[3] = qHTS assay to identify small molecule agonists of the estrogen related receptor (ERR) signaling pathway from Tox21 library (AID 1224849; calls by dose curve; also: nearly all actives have a fitted effect of over 15% in size); conditions: ERR reporter cell line, ONE-Glo luciferase, 18 h
Method in brief: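 Reporter cells (ERR, NTP source) treated with Tox21 10K compounds 18 h, 37 C. Readout: ONE-Glo luminescence, 30 min RT.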

[4] = A CellTox Green Cytotoxicity Assay to monitor cytotoxicity in HEK293 cells - 0 hour (AID 1224869); also: nearly all actives have a fitted effect of over 50% in size; also: potency is read from the fitted curve at half-maximal effect
Method in brief: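 Homogeneous no-lysis format: HEK293 cell suspension mixed with CellTox Green reagent, seeded, incubated 5 h at 37 C/5% CO2, then dosed by pintool with compound in DMSO.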

[5] = qHTS assay to identify small molecule agonists of H2AX (AID 1224845; active = well fitted activation curve with a large enough effect in the signal ratio in the repeat runs, not every such curve was filed as active; the % refers to the signal ratio; also: potency is read from the fitted curve at half-maximal effect)
Method in brief: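 Phospho-H2AX Ser139 measured by HTRF (ex 320 nm; em 665 and 620 nm) after 24 hr antibody incubation. Compounds, 15 concentrations, 0.76% DMSO, were applied to CHO-K1 cells for 3hr at 37C before lysis.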

[6] = qHTS assay to identify small molecule agonists of the hypoxia (HIF-1) signaling pathway (AID 1224846; active = well fitted activation curve with a large enough effect in the signal ratio in the repeat runs, not every such curve was filed as active; the % refers to the signal ratio; also: potency is read from the fitted curve at half-maximal effect)
Method in brief: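 In ME-180 cells bearing an HRE-bla construct, 17 h treatment with DMSO-dissolved compounds at 37C was followed by CCF4-AM loading to quantify reporter induction.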

[7] = qHTS RealTime-Glo MT Cell Viability Assay in HepG2 cells - 24 hour (AID 1224867); also: nearly all actives have a fitted effect of over 50% in size; also: potency is read from the fitted curve at half-maximal effect
Method in brief: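 Viability was tracked continuously by NanoLuc luminescence from prosubstrate reduced by living HepG2 cells, at successive time points over 40 h of compound exposure. Cells with reagent were preincubated 5 h at 37 °C before compound addition.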

[8] = qHTS RealTime-Glo MT Cell Viability Assay in HEK293 cells - 32 hour (AID 1224868); also: nearly all actives have a fitted effect of over 50% in size; also: potency is read from the fitted curve at half-maximal effect
Method in brief: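 Viability tracked continuously by luminescence as live cells reduce a prosubstrate for NanoLuc; HEK293 cells preincubated 5 h, compound-treated at 37 C, and read at 0, 8, 16, 24, 32 and 40 h.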

[9] = qHTS RealTime-Glo MT Cell Viability Assay in HepG2 cells - 40 hour (AID 1224870); also: nearly all actives have a fitted effect of over 50% in size; also: potency is read from the fitted curve at half-maximal effect
Method in brief: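 Real-time viability: cells seeded at 600 per well together with NanoLuc and cell-permeant prosubstrate, compounds added after 5 h incubation. Luminescence tracked at 0, 8, 16, 24, 32 and 40 h of exposure.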

[10] = qHTS assay to identify small molecule agonists of H2AX - cell viability counter screen (AID 1224847; calls by dose curve; also: nearly all actives have a fitted effect of over 30% in size; also: potency is read from the fitted curve at half-maximal effect)
Method in brief: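 Compounds tested at 15 concentrations were incubated 3 hr at 37C with wild-type CHO-K1 cells; cellular ATP-based luminescence (CellTiter-Glo) indicated viability.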

[11] = at 92.4 µM (top of the series) unless noted
% is scaled to controls: 0 for no effect and ±100 for the full control effect.

O=C1CCCCCN1SSN1CCCCCC1=O
active: Potency [1] 43.6 µM | Potency [2] 54.5 µM
inactive: activity change, positive = activation [3, 11] -43.7% | Potency [4]

CC(=O)OCC(C)OC(C)=O (configuration not stated)
inactive: Potency [5] | Potency [6] | Potency [7] | Potency [8] | Potency [4] | Potency [9]

CCCCCCCCCCCCCCCC(=O)OC[C@H](O)[C@H]1OC(=O)C(O)=C1O
active: Potency [1] 54.9 µM
inactive: activity change, positive = activation [3, 11] -29.6% | Potency [7] | Potency [8] | Potency [4] | Potency [9]

COc1ccc(C(=O)/C(Br)=C\C(=O)O)cc1
inactive: Potency [6] | Potency [2] | Potency [4]
active: Potency [5] 31.8 µM | Potency [8] 38.9 µM

Oc1cccc(-c2c3nc(c(-c4cccc(O)c4)c4ccc([nH]4)c(-c4cccc(O)c4)c4nc(c(-c5cccc(O)c5)c5ccc2[nH]5)CC4)C=C3)c1
inactive: Potency [1] | Potency [4] | Potency [9]

Oc1ccc2c(c1)-c1ccccc1C2
inactive: Potency [5] | Potency [6] | activity change, positive = activation [3, 11] -22% | Potency [7] | Potency [4] | Potency [9]

Oc1ccc(C2(c3ccc(O)cc3)CC3CC2C2CCCC32)cc1 (configuration not stated)
active: Potency [1] 33.3 µM | Potency [8] 41.9 µM
inactive: activity change, positive = activation [3, 11] -75.2% | Potency [7] | Potency [4] | Potency [9]

CCCCN1C(=O)[C@@H]([C@H](O)C2CCCCC2)NC(=O)C12CCN(Cc1ccc(Oc3ccc(C(=O)O)cc3)cc1)CC2
inactive: Potency [5] | Potency [6] | Potency [10] | activity change, positive = activation [3, 11] -19.3% | Potency [7] | Potency [8] | Potency [4] | Potency [9]

Oc1ccc(N=Nc2ccccc2)cc1
inactive: Potency [1] | Potency [7] | Potency [4] | Potency [9]
active: Potency [8] 19.8 µM

CNC(=O)c1ccccc1
inactive: Potency [5] | Potency [6] | Potency [10] | Potency [7] | Potency [8] | Potency [4]

CCCCCCCCCCCCCCCS(=O)(=O)Oc1ccccc1
inactive: Potency [5] | Potency [6] | Potency [10] | Potency [7] | Potency [8] | Potency [4] | Potency [9]

COc1cccc(N)c1
inactive: Potency [5] | Potency [6] | Potency [10] | Potency [2] | activity change, positive = activation [3, 11] -25.2% | Potency [7] | Potency [4] | Potency [9]

CCCCCOc1ccccc1/C(=C\SC)n1ccnc1
active: Potency [1] 21.3 µM | Potency [2] 21.1 µM
inactive: Potency [7] | Potency [4] | Potency [9]

Cc1ccc(O)c2ncccc12
inactive: Potency [1] | Potency [7] | Potency [8] | Potency [4] | Potency [9]
active: Potency [2] 18.8 µM

Clc1ccc2nsnc2c1NC1=NCCN1
inactive: Potency [5] | Potency [6] | Potency [10] | Potency [2] | activity change, positive = activation [3, 11] -5.33% [at 42.5 µM] | Potency [7] | Potency [8] | Potency [4] | Potency [9]

N=C1N=C(N)c2ccccc21
active: Potency [1] 21.9 µM
inactive: Potency [4]

CO[Si](CCCNc1ccccc1)(OC)OC
inactive: Potency [5] | Potency [6] | Potency [10] | Potency [7] | Potency [8] | Potency [4] | Potency [9]

CCCC(C)c1ccccc1O (configuration not stated)
inactive: Potency [5] | Potency [6] | Potency [7] | Potency [4] | Potency [9]

[O-][n+]1ccccc1SSc1cccc[n+]1[O-]
inactive: activity change, positive = activation [3, 11] -64% [at 19 µM]
active: Potency [1] 0.117 µM | Potency [2] 0.259 µM | Potency [7] 208 nM | Potency [9] 0.165 µM

CC(C)OC(=O)c1cc2c(OCC(O)CNC(C)(C)C)cccc2[nH]1 (configuration not stated)
inactive: Potency [5] | Potency [6] | Potency [10] | Potency [7] | Potency [4] | Potency [9]
active: Potency [8] 9.52 µM

NNc1nc(-c2ccc(N)cc2)cs1
inactive: Potency [1] | Potency [7] | Potency [4] | Potency [9]
active: Potency [2] 61.1 µM

CCC(CN)=C(c1ccccc1)c1ccccc1
inactive: Potency [5] | Potency [6] | Potency [10] | Potency [7] | Potency [4] | Potency [9]

C=C(C)C(=O)OCC[N+](C)(C)C
inactive: Potency [5] | Potency [6] | Potency [10] | Potency [7] | Potency [8] | Potency [4]

COC(=O)c1cc(Cl)ccc1OC
inactive: Potency [5] | Potency [6] | Potency [7] | Potency [8] | Potency [4]

Cc1cc(=O)oc2cc(N(C)C)ccc12
active: Potency [6] 49 µM
inactive: Potency [5] | Potency [10] | Potency [4] | Potency [9]

Cc1ccc(-n2nc(C(C)(C)C)cc2NC(=O)Nc2ccc(OCCN3CCOCC3)c3ccccc23)cc1
active: Potency [5] 49.2 µM
inactive: Potency [6] | Potency [10] | activity change, positive = activation [3, 11] -18.8% [at 42.5 µM] | Potency [7] | Potency [4] | Potency [9]

Nc1c2ccccc2nc2ccccc12
active: Potency [5] 88.6 µM | Potency [2] 2.69 µM | Potency [8] 7.66 µM and 2.39 µM
inactive: activity change, positive = activation ([3]; at 42.5 µM (top of the series)) -23% | activity change, positive = activation ([3]; at 92.4 µM (top of the series)) -63.6% | Potency [4]

CCCN(CCC)C(=O)C(CCC(=O)OCCCN1CCN(CCOC(=O)Cc2c(C)n(C(=O)c3ccc(Cl)cc3)c3ccc(OC)cc23)CC1)NC(=O)c1ccccc1 (configuration not stated)
inactive: Potency [5] | Potency [10] | activity change, positive = activation [3, 11] -47.5% [at 42.5 µM] | Potency [4] | Potency [9]

C/C(=C(/OCCOc1ccc(Cl)cc1)c1ccc(Cl)cc1Cl)n1ccnc1
inactive: Potency [5] | Potency [10] | Potency [7] | Potency [4] | Potency [9]

C[C@]12CCC(=O)C=C1CC[C@@H]1[C@@H]2[C@@H](O)C[C@@]2(C)[C@H]1CC[C@]2(O)C(=O)COC(=O)CCC(=O)O
inactive: Potency [5] | Potency [10] | Potency [7] | Potency [8] | Potency [4]

CC(C)(C)CC(C)(C)c1ccc(OCCOCC[N+](C)(C)Cc2ccccc2)cc1
active: Potency [10] 101 µM and 49.2 µM | Potency [2] 6.85 µM and 5.96 µM | Potency [7] 48.9 µM and 9.52 µM | Potency [9] 24.5 µM and 9.52 µM
inactive: Potency [5] | Potency [4]

COc1ccc(CN2CCN(C(c3ccc(F)cc3)c3ccc(F)cc3)CC2)c(OC)c1OC
inactive: Potency [5] | activity change, positive = activation [3, 11] -66.6% [at 42.5 µM] | Potency [4]
active: Potency [2] 13.3 µM | Potency [8] 16.9 µM

CCc1cc(SCc2sc(-c3ccc(C(F)(F)F)cc3)nc2CN2CCN(c3ccc(OC)cc3)CC2)ccc1OCC(=O)O
active: Potency [5] 50.5 µM | Potency [10] 89.8 µM | Potency [2] 17.2 µM | Potency [8] 19.5 µM
inactive: activity change, positive = activation [3, 11] -62.5% | Potency [4] | Potency [9]

Oc1c(Cl)cc(Cl)c2cccnc12
inactive: Potency [10] | Potency [7] | Potency [4] | Potency [9]
active: Potency [5] 39.1 µM | Potency [2] 9.44 µM

Cc1cccc(CN2CCN(C(c3ccccc3)c3ccc(Cl)cc3)CC2)c1 (configuration not stated)
inactive: Potency [5] | Potency [7] | Potency [8] | Potency [4] | Potency [9]
active: Potency [2] 26.6 µM

N#CSc1ccc(N)c([N+](=O)[O-])c1
inactive: Potency [5] | Potency [10] | activity change, positive = activation [3, 11] -63.3% | Potency [4]
active: Potency [2] 43.5 µM | Potency [8] 49.3 µM

CCCCCCCCCCCCCCCCCC[N+](C)(C)C
inactive: Potency [5] | activity change, positive = activation [3, 11] -79.1% | Potency [4]
active: Potency [10] 90.1 µM

CC[C@@]1(O)C(=O)OCc2c1cc1n(c2=O)Cc2cc3c(CN(C)C)c(O)ccc3nc2-1
active: Potency [5] 1.39 µM | Potency [8] 0.0674 µM | Potency [4] 23.9 µM | Potency [9] 5.35 µM
inactive: Potency [10] | activity change, positive = activation [3, 11] -50.2% [at 42.5 µM]

CCN(Cc1cccnc1)C(=O)c1cccc(Cl)c1[C@]1(C)C(=O)N(Cc2ccc(OC)cc2OC)c2ccc(Cl)cc21
inactive: Potency [5] | Potency [10] | Potency [4]
active: Potency [8] 20.4 µM

CCCCCCCCOC(=O)c1ccc(O)cc1
inactive: Potency [5] | Potency [7] | Potency [4] | Potency [9]
active: Potency [10] 89.5 µM and 101 µM | Potency [8] 27.4 µM

NC(=O)N1C(=O)C(C(=O)c2cc(Cl)cs2)c2cc(F)c(Cl)cc21 (configuration not stated)
inactive: Potency [5] | Potency [2] | activity change, positive = activation [3, 11] -9.34% | Potency [8] | Potency [4]

O=C(Nc1cccc(Cl)c1)OCC#CCCl
inactive: Potency [10] | activity change, positive = activation [3, 11] -74.2% | Potency [4]
active: Potency [5] 113 µM | Potency [2] 30.6 µM | Potency [7] 49000 nM | Potency [8] 49 µM | Potency [9] 49 µM

Nc1nc2ccccc2n1Cc1ccc(F)cc1
inactive: Potency [5] | Potency [10] | activity change, positive = activation [3, 11] -28.8% [at 42.5 µM] | Potency [7] | Potency [4] | Potency [9]

O=C(Nc1ccc(Oc2ccc(Cl)cc2)c(Cl)c1)c1cc(I)cc(I)c1O
inactive: Potency [5] | activity change, positive = activation [3, 11] -35.9% [at 42.5 µM] | Potency [7] | Potency [8] | Potency [4]

CCN(C(=O)c1cc(C)cc(OC[C@H](C)Nc2ccncc2)c1)C(C)C
inactive: Potency [5] | Potency [10] | Potency [7] | Potency [8] | Potency [4] | Potency [9]
